FEN1 inhibitor = human FEN1 inhibition; Recombinant FEN1 flap cleavage, fluorescence, 15 min; Potency, µM (highest dose often 114 µM), for the others: at the highest dose activity change, negative = inhibition, hits mostly inhibitors; 390,000 tested, 0.35% active; AID 588795; further: on the % scale 0 is the no-effect control and ±100 the full control effect; nearly all actives have a fitted effect of over 65% in size
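Reaction started by adding substrate (50 nM final) to 10 nM enzyme after 15 min room-temperature compound preincubation. Reads at 0 and 15 min, with data normalized and fitted to a four-parameter Hill equation.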
Pol eta inh = DNA polymerase eta (human) inhibition. Q9Y253. recombinant Pol eta, fluorescent DNA replication assay. Potency, µM (doses to about 114 µM), for the others: at the highest dose activity change, negative = inhibition, actives largely listed as inhibitors. 390,000 tested, 1.2% active. AID 588591; further: on the % scale 0 is the no-effect control and ±100 the full control effect
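Fluorescent replication assay: 50 nM final substrate added after a 15 min room-temperature compound preincubation with 10 nM enzyme. Signal taken at 0 min and again at 10 min.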
WRN helicase inh = blocks human WRN helicase; WRN helicase unwinding, fluorescent forked duplex, kinetic; Potency, µM (doses to about 114 µM), for inactives: at the top dose activity change, negative = inhibition, usual class: inhibitors; 360,000 tested, 0.46% active; AID 651768; further: on the % scale 0 is the no-effect control and ±100 the full control effect; nearly all actives have a fitted effect of over 55% in size
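WRN at 20 nM final preincubated with compound 15 min at room temperature; reaction started with 100 nM fluorophore/quencher forked duplex oligonucleotide and 2 mM ATP final. Unwinding followed kinetically by red fluorescence (ex 525, em 598 nm).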
POLI inh = blocks human DNA polymerase iota activity; AID 588590; Potency, µM (doses to about 115 µM), for inactives: at the top dose activity, negative = inhibition, hits mostly inhibitors; 390,000 tested, 1% active; Pol iota fluorescent replication assay, 10 min
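Fluorescent replication assay read twice, at 0 min and 10 min after adding 50 nM (final) substrate. Enzyme (10 nM) and compounds were first incubated 15 min at room temperature; enzyme-free buffer wells were negative controls.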
POLK inh = blocks human DNA polymerase kappa activity. Potency, µM (series often up to 107 µM), for inactives: top-dose activity, negative = inhibition, usual class: inhibitors. 400,000 tested, 0.53% active. AID 588579. purified Pol kappa, fluorescent DNA synthesis assay, 10 min. Q9UBT6; further: on the % scale 0 is the no-effect control and ±100 the full control effect
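Kinetic fluorescence readout at 0 and 10 min followed reaction start with substrate at 50 nM final. Beforehand, enzyme (10 nM Pol kappa) stood 15 min with compound at room temperature; buffer-only wells were negative controls.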
Pol beta inh = blocks human DNA polymerase beta activity; P06746; 340,000 tested, 1.3% active; Potency, µM (series often up to 114 µM), for the others: at the top dose activity change, negative = inhibition, usual class: inhibitors; Pol beta primer extension/strand displacement, fluorescence kinetic; further: on the % scale 0 is the no-effect control and ±100 the full control effect
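Pol beta (10 nM) and compounds were preincubated 15 min at room temperature, then 50 nM substrate (final) started primer extension/strand displacement. Reads were taken at 0 and 10 min; concentration-response data were fitted to a four-parameter Hill equation.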
Starred values were filed as active, the others as inactive; [ ] = dose if it differs, or a comment. Compounds with a hit are over-represented: about 2.4% of the library has one in this group of screens. The call rests on the fitted dose curve; in most records, active means well fitted curve in the direction sought with a large enough effect; inconclusive means small, poorly fitted or top-dose-only effect, or another doubt; inactive means no such curve, though single readings can be large; an effect the other way counts as inactive or inconclusive. Potency means the concentration at half of the fitted maximal effect.

Screening O=C(Nc1ccccc1Cl)C1CCN(c2nc3ccccc3[nH]2)CC1 returned FEN1 inhibitor 0%, Pol eta inh -15%, POLI inh 33%, POLK inh -8%[60.1 µM] and Pol beta inh -8%.
`Cc1ccc(/C=C2\SC(=S)N(C(Cc3ccccc3)C(=O)O)C2=O)cc1` (configuration not stated) gave FEN1 inhibitor 4%, Pol eta inh 79µM*, WRN helicase inh -7%, POLI inh 11%, POLK inh -2% and Pol beta inh 89µM*.
Screening CCCCC[C@H](O)/C=C/C=C\CCCCCCCC(=O)O returned POLK inh 3%[19.4 µM].
Screening Cc1ccc(C)c(Cn2nnc3c(=O)[nH]c(C4CCCN(C(=O)C5CCCCC5)C4)nc32)c1 (configuration not stated) returned FEN1 inhibitor -22%, Pol eta inh -10%, WRN helicase inh -4%, POLI inh 0%, POLK inh -10% and Pol beta inh 5%.
CC(C)C(=O)SCCCCCCC(=O)Nc1nc(-c2ccccc2)cs1 was read as POLK inh 13%[60.1 µM].
Screening COCCOC(=O)N1CCN(/[N+]([O-])=N/Oc2ccc([N+](=O)[O-])cc2[N+](=O)[O-])CC1 returned FEN1 inhibitor -1%, POLI inh -9% and POLK inh 7%.
Screening CCOc1cccc(NC(=O)Cc2cccs2)c1 returned FEN1 inhibitor -4%, Pol eta inh -16%, WRN helicase inh -2%, POLI inh -13%, POLK inh -8% and Pol beta inh 20%.
CCn1c(O)c(/C=C2\C=NN=C2c2ccc(C)cc2)sc1=S was read as FEN1 inhibitor -6%, Pol eta inh -21%, WRN helicase inh -2%[11.6 µM], POLI inh 89µM*, POLK inh -14% and Pol beta inh 44%.
Screening CCS(=O)(=O)N1Cc2ccccc2CC1C(=O)Nc1cc(S(C)(=O)=O)ccc1Cl (configuration not stated) returned FEN1 inhibitor 9%, Pol eta inh inconclusive, WRN helicase inh -8%[11.6 µM], POLI inh 35µM*, POLK inh inconclusive and Pol beta inh -11%.
For Fc1ccc(Nc2nc(-c3ccoc3)nc3ccccc23)cc1 the results were POLK inh -20%[60.1 µM].
`COc1ccc(Nc2nc(N3CCCCC3)c3ccccc3n2)cc1` gave FEN1 inhibitor -10%, Pol eta inh -13%, WRN helicase inh -4%[57.1 µM], POLI inh 11%, POLK inh -17% and Pol beta inh 12%.
CC1CC2=C(NC(=S)NC2c2ccc(F)cc2)/C(=C/c2ccc(F)cc2)C1 (configuration not stated) was read as FEN1 inhibitor -14%, Pol eta inh -17%, WRN helicase inh -5%[11.6 µM], POLI inh 79µM*, POLK inh -8% and Pol beta inh 30%.
`O=C(c1ccc2c(=O)n3c(nc2c1)CCCCC3)N1CCN(C(c2ccccc2)c2ccccc2)CC1` gave FEN1 inhibitor -4%, Pol eta inh -14%, WRN helicase inh -20%, POLI inh 89µM*, POLK inh -3% and Pol beta inh 24%.
For Cc1c(CC(=O)O)c(=O)oc2c(C)c3occ(-c4ccc(F)cc4)c3cc12 the results were FEN1 inhibitor inconclusive, Pol eta inh 0%, WRN helicase inh -10%, POLI inh -12%, POLK inh 7% and Pol beta inh 50µM*.
For O=C(Nc1ncnc2nc[nH]c12)c1ccccc1 the results were FEN1 inhibitor -7%, POLI inh 55% and POLK inh 11%.
Screening C#CCOCCOCCOCCNc1nc(N2CCN(C(=O)Cn3cc(CCCN=C(N)N)nn3)CC2)nc(N2CCN(C(=O)Cn3cc(CCCN=C(N)N)nn3)CC2)n1 returned Pol beta inh 1.6µM*.
CC(c1ncncc1F)[C@](O)(Cn1cncn1)c1ccc(F)cc1F (some centres not stated) was read as POLK inh 4%[60.1 µM].
Screening COc1ccc(/C=N/NC(=O)c2nn(-c3ccccc3)c(=O)c3c(N)scc23)cc1 returned FEN1 inhibitor -2%, Pol eta inh -12%, WRN helicase inh -15%[57.1 µM], POLI inh 13µM*, POLK inh 35µM* and Pol beta inh inconclusive.
For COc1ccc(-c2ccc3c(c2)S(=O)(=O)c2cccc(C(=O)NCc4cc(C)oc4C(F)(F)F)c2C3=O)cc1OC the results were FEN1 inhibitor 3%, Pol eta inh 11µM*, WRN helicase inh -12%[11.6 µM], POLI inh inconclusive and POLK inh inconclusive.
Screening COc1cccc2c1Oc1ncccc1N(C(=O)CCC(=O)NCc1cccc(C)c1)C2 returned FEN1 inhibitor -8%, Pol eta inh -7%, WRN helicase inh -6%[11.6 µM], POLI inh 40µM*, POLK inh -45% and Pol beta inh 27%.
For O=C(COc1c(Cl)cccc1Cl)NN1C(=O)CSC1=S the results were FEN1 inhibitor 10%, Pol eta inh -5%, WRN helicase inh -12%[11.6 µM], POLI inh 18µM*, POLK inh -2% and Pol beta inh -19%.
CCN(c1ccccc1C)S(=O)(=O)c1nnc(NC(=O)c2ccco2)s1 was read as FEN1 inhibitor -8%, Pol eta inh 50µM*, WRN helicase inh -11%[11.6 µM], POLI inh inconclusive, POLK inh inconclusive and Pol beta inh inconclusive.
`CCN(CC)C(=O)CC(c1ccc(OC)cc1)c1c(OC)cc(OC)c2ccc(=O)oc12` (configuration not stated) gave FEN1 inhibitor 1%, Pol eta inh inconclusive, WRN helicase inh -12%, POLI inh 79µM*, POLK inh inconclusive and Pol beta inh inconclusive.
Screening Cc1cc(=O)[nH]c(SCC(=O)c2ccccc2)c1C#N returned FEN1 inhibitor -14%, Pol eta inh -14%, WRN helicase inh -11%, POLI inh 5%, POLK inh -9% and Pol beta inh -18%.
